From PubChem
C-LANA FP = blocks KSHV LANA C-terminal domain binding to DNA; MBP-C-LANA/FAM-LBS DNA binding, fluorescence polarization; inhibition, % at 9 µM; actives 0.078% (n = 340,000); AID 504423;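 active = highest replicate inhibition at or above 60% at 9 µM, even if other replicates fall short; inactive = all replicates below 60% inhibition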
cardiac RTF act = cardiac RTF calcium sensitization; P19429+P45379; IANBD-labeled TnC RTF fluorescence at EC20 calcium; 0% EC20 calcium, 100% full calcium; activation, % at 7.2 µM; actives 0.24% (n = 340,000); AID 493008;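 active = activation above the mean over all tested compounds plus 3 SD, cut at about 30% in these data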;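 also: rise in fluorescence read as greater calcium sensitivity of cardiac thin filaments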
RTF Ca sens inh = cardiac RTF calcium desensitization | inhibition, % at 7.15 µM | AID 493244 | actives 0.12% (n = 340,000) | IANBD-labeled cardiac RTF, Ca2+ fluorescence;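 active = inhibition above the mean inhibition of all tested compounds plus 3 SD, cut at about 17% in these data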;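 also: assay run at fixed EC70 calcium of 1.6 mM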
Keap1-Nrf2 PPI = inhibitors of human Keap1-Nrf2 protein-protein interaction | Keap1 Kelch-Nrf2 peptide fluorescence polarization, 1536-well | inhibition, % at 9.4 µM | actives 0.15% (n = 340,000); in the data active = inhibition above about 12%; inconclusive = no clear call, values can overlap the other calls; inactive = below about 7.3%;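 also: human Keap1 Kelch domain with fluorescein labeled Nrf2 9mer peptide probe; higher means more block of Keap1 binding to Nrf2 peptide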
eLon inh = E. coli protease La inhibition; P0A9M0; purified E. coli Lon protease, fluorescence polarization; inhibition, % at 7.94 µM; actives 0.42% (n = 360,000); AID 602123; in the data active = inhibition above about 13%, passing the limit was not always enough
Target sequence (P0A9M0 whole entry, looked up): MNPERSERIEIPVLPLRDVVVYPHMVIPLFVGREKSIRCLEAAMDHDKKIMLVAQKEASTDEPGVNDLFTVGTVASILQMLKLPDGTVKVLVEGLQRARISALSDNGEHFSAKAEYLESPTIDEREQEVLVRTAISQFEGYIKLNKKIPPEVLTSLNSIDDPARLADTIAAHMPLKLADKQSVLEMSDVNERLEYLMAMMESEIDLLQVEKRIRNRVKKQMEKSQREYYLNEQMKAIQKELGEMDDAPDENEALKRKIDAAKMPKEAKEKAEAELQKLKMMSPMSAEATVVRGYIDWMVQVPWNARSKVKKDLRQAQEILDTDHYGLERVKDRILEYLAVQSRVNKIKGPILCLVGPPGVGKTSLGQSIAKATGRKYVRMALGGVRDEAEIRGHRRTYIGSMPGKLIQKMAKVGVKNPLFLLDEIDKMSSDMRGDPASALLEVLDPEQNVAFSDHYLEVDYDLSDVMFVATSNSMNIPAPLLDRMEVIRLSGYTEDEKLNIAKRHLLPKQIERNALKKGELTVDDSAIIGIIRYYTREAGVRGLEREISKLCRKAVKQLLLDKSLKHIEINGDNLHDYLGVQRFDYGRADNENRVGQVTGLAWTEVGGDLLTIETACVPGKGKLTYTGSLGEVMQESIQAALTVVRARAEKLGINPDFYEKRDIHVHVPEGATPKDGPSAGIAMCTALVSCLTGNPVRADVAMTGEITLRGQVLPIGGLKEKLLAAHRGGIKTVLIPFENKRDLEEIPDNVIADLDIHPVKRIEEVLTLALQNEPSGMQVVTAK
Large screens that a line does not name were inactive. Shown are actives, neighbours in structure and some others; about 0.74% of the full set was active somewhere.

CC(C)(C)c1cc(OC(=O)C2CCCC2)ccc1O	none
CCn1c(C)cc(C(=O)CSc2nnc(C3CC3)n2C2CC2)c1C	none (no result: C-LANA FP, cardiac RTF act, RTF Ca sens inh, Keap1-Nrf2 PPI)
Cc1ccc(-n2c(C)cc(C(=O)CN3CCOCC3)c2C)cc1C	none
O=C(O)c1ccccc1-c1c2cc(I)c(=O)c(I)c-2oc2c(I)c(O)c(I)cc12	cardiac RTF act 501
O=C1NC(=O)C2(N1)c1ccccc1-c1ccccc12	none
O=C1S/C(=C\c2ccc(N3CCOCC3)o2)C(=O)N1c1ccccc1	cardiac RTF act 45
CCSC1=NSC2=NC(=O)/C(=C\c3coc4ccccc4c3=O)C(=N)N12	cardiac RTF act 554.6
C#Cc1cccc(Nc2nc(NCc3ccccc3)nc3ccsc23)c1	none (no result: C-LANA FP, cardiac RTF act, RTF Ca sens inh, Keap1-Nrf2 PPI)
O=c1oc2c(O)cccc2cc1-c1nc2ccccc2[nH]1	cardiac RTF act 153
C=C(C)C(=O)Nc1cccc(C2=NOC3(C2)C[C@@H](C(N)=O)N(C(=O)/C(C)=C/C)C3)c1 (some centres not stated)	C-LANA FP 84.5
NC(COCc1ccccc1)c1csc(NC(=O)Nc2cccc(Cl)c2)n1 (configuration not stated)	none (no result: C-LANA FP, cardiac RTF act, RTF Ca sens inh, Keap1-Nrf2 PPI)
CCCn1c(O)c(N=NC(=O)CNC(=O)c2cccnc2)c2ccccc21	none
O=C(NC(Cc1ccccc1)C(=O)Oc1ccc2c(C(F)(F)F)cc(=O)oc2c1)OCc1ccccc1 (configuration not stated)	eLon inh 73.7
Cc1cc(C)n(CC(=O)NNC(=O)CC(C)c2ccccc2)n1 (configuration not stated)	C-LANA FP 73.3
CSc1ccc(-c2ccc3c(c2)c(Sc2ccccc2)c(-c2ccccc2)n3C)cc1	none (no result: C-LANA FP, cardiac RTF act, RTF Ca sens inh, Keap1-Nrf2 PPI)
COC(=O)C1C2CC3c4[nH]c5cc(OC)ccc5c4CCN3CC2CC(OC(=O)CC(C)=O)C1OC (configuration not stated)	cardiac RTF act 46
CCN(CC)c1ccc2cc(S(=O)(=O)c3ccc(C)cc3)c(=O)oc2c1	cardiac RTF act 53.1, Keap1-Nrf2 PPI inconclusive
N#Cc1nnn(-c2cc(Cl)cc(Cl)c2)c1N	none
COc1ccc(NS(=O)(=O)c2cc(OC)ccc2OC)cc1	none
COc1cc(/C=C2/SC(=S)N(Cc3ccccc3)C2=O)ccc1OCC(=O)O	none
CCN(CC)c1ccc2nc3ccccc3[n+](CC)c2c1	none
CCOC(=O)C1CCCN(C(=O)c2cncc(Br)c2)CC1 (configuration not stated)	none (no result: C-LANA FP, cardiac RTF act, RTF Ca sens inh, Keap1-Nrf2 PPI)
CC(C)CC1=NN2C(=N)/C(=C\c3coc4ccccc4c3=O)C(=O)N=C2S1	cardiac RTF act 230.3
Cc1onc(-c2c(F)cccc2Cl)c1C(=O)NCc1ccccc1	none
N#C/C(=C\c1ccc(N2CCOCC2)o1)C(=O)NCC1CCCO1 (configuration not stated)	cardiac RTF act 53
Cc1nn(C)c(C)c1S(=O)(=O)N(CC(=O)Nc1ccc2c(c1)OCO2)c1ccc(C(C)C)cc1	eLon inh 15.9
CN(C)c1ccc(/C=N/N(CCO)C2=NS(=O)(=O)c3ccccc32)cc1	cardiac RTF act 315.9
COc1ccc(N2CCN(CC(O)COCCOc3ccc(Br)cc3)CC2)cc1 (configuration not stated)	none
CN(C)c1ccc(/C=C/c2cc[n+](C)cc2)cc1	cardiac RTF act 47.2
CCOC(=O)C(C(=O)OCC)c1cc(Br)c2noc3c2c1C(=O)c1ccccc1-3	cardiac RTF act 96.0
CCN1CCc2c(sc(NC(=O)c3ccc(S(=O)(=O)N(C)c4ccccc4)cc3)c2C(=O)NC)C1	cardiac RTF act 52.1
O=C(Nc1ccc2c(c1)OCO2)c1cc(C2CCCCN2C(=O)c2ccccc2)on1 (configuration not stated)	none (no result: C-LANA FP, cardiac RTF act, RTF Ca sens inh, Keap1-Nrf2 PPI)
C=C(C)C(=O)Nc1cccc(C2=NOC3(C2)C[C@@H](C(N)=O)N(C(=O)/C=C/C=C/C)C3)c1 (some centres not stated)	C-LANA FP 67.5
CC(=O)c1ccc(OCC(=O)OCC(=O)c2ccc(S(=O)(=O)N3CCCCC3)cc2)cc1	none (no result: C-LANA FP, cardiac RTF act, RTF Ca sens inh, Keap1-Nrf2 PPI)
Nc1ccc(S(N)(=O)=O)cc1	none (no result: eLon inh)
c1ccc2c3c([nH]c2c1)C1(CCCCC1)NCC3	none
Cc1cccc(-c2cccc(NC(=O)C3CCCN(C(=O)c4cccnc4)C3)c2)c1 (configuration not stated)	none
CCN(CC)C(=O)Cn1c(C)c(/C=C/c2cc[n+](C)cc2)c2ccccc21	cardiac RTF act 87.1 (no result: C-LANA FP)
CCc1nc2ccc(C(=O)NCCCn3ccnc3)cn2c1N(C)Cc1nccs1	none (no result: C-LANA FP, cardiac RTF act, RTF Ca sens inh, Keap1-Nrf2 PPI)
Cc1nc2cc(OC3(C)CCN(Cc4ccc(OC(F)(F)F)cc4)C3)ccc2s1 (configuration not stated)	none (no result: C-LANA FP, cardiac RTF act, RTF Ca sens inh, Keap1-Nrf2 PPI)
Cc1cc2ccccc2n1CCNC(=O)C(C)Oc1ccccc1 (configuration not stated)	eLon inh 24
C=CCn1cc(/C=C/c2cc[n+](C)cc2)c2ccccc21	cardiac RTF act 170.1
Cc1cc(C)n(CC(=O)NNC(=O)CCNC(=O)c2ccccc2Cl)n1	none
Cn1c2ccccc2c2cc(/C=N/NC(=O)c3ccc(O)cc3O)ccc21	none
CC(/C=C1\SC(=S)N(CCCC(=O)Nc2ccc(C(=O)O)cc2)C1=O)=C\c1ccccc1	C-LANA FP 85.2
COc1ccccc1Cc1c(-c2ccco2)nc2ccc(Br)cn12	none (no result: C-LANA FP, cardiac RTF act, RTF Ca sens inh, Keap1-Nrf2 PPI)
C[n+]1ccc2[nH]c3ccccc3c2c1	none (no result: C-LANA FP, cardiac RTF act, RTF Ca sens inh, Keap1-Nrf2 PPI)
CCc1nc2c(OCC(=O)c3ccc(Cl)cc3Cl)cccn2c1N(C=O)Cc1ccccc1	none (no result: C-LANA FP, cardiac RTF act, RTF Ca sens inh, Keap1-Nrf2 PPI)
O=C(Oc1ccc(-c2nnco2)cc1)c1cc(S(=O)(=O)N2CCOCC2)ccc1F	none (no result: C-LANA FP, cardiac RTF act, RTF Ca sens inh, Keap1-Nrf2 PPI)
CCN1C(=O)[C@H]2[C@@H](c3ccc(C)cc3)N[C@]3(CCCN(Cc4ccc(OC)cc4)C3=O)[C@H]2C1=O	none (no result: C-LANA FP, cardiac RTF act, RTF Ca sens inh, Keap1-Nrf2 PPI)
CCOc1ccc(N2C(=O)CC(Cc3cc(C)cc(C)c3)C2=O)cc1 (configuration not stated)	none
CCCN1C(=O)S/C(=C\c2ccc(N3CCOCC3)o2)C1=O	cardiac RTF act 170.5
Cc1ccc(/C=C2\CCC3=C2OC(N)=C(C#N)C3c2ccc(C)cc2)cc1 (configuration not stated)	cardiac RTF act 84
Nc1nc(NCCOCCO)nc(NC2CCCCC2)c1[N+](=O)[O-]	none
COc1ccc(O)c(/C=C2/SC(=S)N(Cc3ccccc3)C2=O)c1	cardiac RTF act 81
CN(C)C=Nc1c(Br)cc(Br)c2nonc12	cardiac RTF act 32
CN(C)c1ccc(/C=C2\SC(=O)N(CC(O)Cn3c4ccccc4c4ccccc43)C2=O)cc1 (configuration not stated)	cardiac RTF act 55
O=C(CCN1C(=O)/C(=C\c2ccco2)SC1=S)Nc1ccc(C(=O)O)c(O)c1	C-LANA FP 83.1
COc1ccc(N=NC2=C(O)CC(C)(C)CC2=O)cc1	none
COc1ccc(Cc2c(-c3ccc(C)cc3)nc3ccc(Cl)cn23)c(C)c1	none (no result: C-LANA FP, cardiac RTF act, RTF Ca sens inh, Keap1-Nrf2 PPI)
COc1ccc(-c2cc(CNc3nc(NCc4ccccc4OC)nc4ccsc34)on2)cc1	none (no result: C-LANA FP, cardiac RTF act, RTF Ca sens inh, Keap1-Nrf2 PPI)
